The nature of test [1]: Validation of Assay for Modulators of Lamin A Splicing (AID 1459; active means well fitted curve in the direction sought with a large enough effect in the signal ratio; the % refers to the signal ratio;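 further: cells exposed to compound for two days before reading; 0% is about no effect; ratio rise marks activators and ratio drop marks inhibitors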). In outline:
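HeLa S3 lamin A-EGFP/DsRed2 stable clone, 600 cells/well, Opti-MEM 2% FBS; compounds by pin tool; 48 hrs, 37 °C/5% CO2; Acumen 488 nm scan, objects 10-100 um; GFP/RFP intensity ratio.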

The nature of test [2]: qHTS Assay for Lipid Storage Modulators (AID 1519; calls by dose curve). To be noted: Drosophila S3 cells, BODIPY lipid droplet/cell ratio, laser cytometry, cells loaded with oleic acid. In outline: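 Cells seeded at 5,000 per well were treated with compounds over a concentration series and loaded with oleic acid (400 uM, as added). Lipid droplet fluorescence (488 nm excitation, 500-530 nm channel) was read by laser-scanning cytometry and normalized to 20 uM Triacsin C.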

The target of test [3] is DNA repair nuclease/redox regulator APEX1 (Homo sapiens) (UniProt P27695). Description: qHTS Validation Assay for Inhibitors of the Human Apurinic/apyrimidinic Endonuclease 1 (APE1) (AID 1705;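 further: TAMRA fluorescence gain over two minutes as APE1 cuts a quenched THF abasic duplex; on the % scale 0 is the no-effect control and ±100 the full control effect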). In outline:
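qHTS, 1536-well. APE1 + cpd 15 min RT → 50 nM TAMRA/BHQ-2 THF-abasic dsDNA substrate → kinetic fluorescence, 3 reads/60 s; delta(read3−read1) = reaction progress. No-enzyme buffer = negative control.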
Background: In qHTS, concentration-response curves come from the screen itself.

Test [4] is described as follows: Counterscreen for APE1 Inhibitors: Fluorescent Dye Displacement Validation Assay (AID 1707).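 Further: plate controls were ThO with dsDNA and no compound for no effect and ThO without dsDNA for full effect.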 The method in brief:
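Endpoint fluorescence read at 480 nm excitation / 540 nm emission; DNA-binding compounds lower signal by displacing 250 nM Thiazole Orange from 50 nM dsDNA containing a tetrahydrofuran abasic site, Tris-HCl pH7.5 buffer with NaCl and MgCl2.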

Test [5] addresses Endonuclease 4 (Escherichia coli (strain K12)) (UniProt P0A6C1). The experiment in a line: Counterscreen for APE1 Inhibitors: qHTS Validation Assay for Inhibitors of Endonuclease IV (AID 1708). Further: on the % scale 0 is the no-effect control and ±100 the full control effect. In outline: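 Incision of a double-stranded 50 nM TAMRA/BHQ-2 abasic substrate was followed kinetically (525/598 nm, reads every 60 s) after 15 min enzyme–compound preincubation with 2 nM EndoIV in pH 7.5 Tris buffer with MgCl2, DTT and Tween-20; concentration-response format.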

Test [6] in a line: qHTS for differential inhibitors of proliferation of Plasmodium falciparum line 7G8 (AID 1815).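 Further: parasite growth measured after three days of incubation; plate controls were vehicle wells for no effect and reference inhibitor wells for full effect.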
Test [7] is described as follows: qHTS for differential inhibitors of proliferation of Plasmodium falciparum line GB4 (AID 1816).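 Further: parasite growth measured after 72 h incubation; 0% = vehicle DMSO and -100% = reference inhibitor.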 The settings on record: Potency: Plasmodium falciparum GB4 proliferation inhibition.
Test [8] in a line: qHTS for differential inhibitors of proliferation of Plasmodium falciparum line 3D7 (AID 1876).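 Further: parasite growth measured after three days of culture; 0% = vehicle wells and -100% = reference inhibitor wells.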
The nature of test [9]: qHTS for differential inhibitors of proliferation of Plasmodium falciparum line D10 (AID 1877).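 Further: parasites grown with compound for 72 h before DNA staining; plate controls were vehicle wells for no effect and reference inhibitor wells for full effect.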
Test [10] can be described thus: qHTS for differential inhibitors of proliferation of Plasmodium falciparum line Dd2 (AID 1882).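 Further: plate controls were DMSO vehicle for no effect and 0.29 µM artemisinin for full effect; nearly all actives have a fitted effect of over 65% in size.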 The settings on record: Potency: Plasmodium falciparum Dd2 proliferation inhibition. In outline: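 SYBR Green DNA fluorescence (ex 485, em 535 nm) after overnight lysis quantifies parasite growth; compound exposure lasted 72 h at 37 C on infected red cells at 2.5% hematocrit, 0.3% parasitemia (final). Artemisinin 0.29 uM and vehicle wells define normalization.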

Test [11] in a line: qHTS for differential inhibitors of proliferation of Plasmodium falciparum line W2 (AID 1883).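 Further: parasites grown with compound for 72 h before lysis and staining; 0% = vehicle wells and -100% = control inhibitor wells.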 The settings on record: Potency: Plasmodium falciparum W2 proliferation inhibition.
The nature of test [12]: qHTS for differential inhibitors of proliferation of Plasmodium falciparum line HB3 (AID 1886).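 Further: parasites grown with compound for 72 h before SYBR Green readout; plate controls were vehicle for no effect and reference inhibitor for full effect.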 To be noted: Potency: Plasmodium falciparum HB3 proliferation inhibition.
The nature of test [13]: qHTS Assay for Modulators of Human Peripheral Myelin Protein 22 (PMP22) Expression/Activity (AID 1967; active means well fitted curve in the direction sought with a large enough effect in the signal ratio; the % refers to the signal ratio;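 further: 0% = untreated cells and 100% end not stated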). The method in brief:
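Luminescence ratio of Pmp22 promoter-driven green luciferase to EF-alpha-driven red luciferase, in engineered mouse MSC80 Schwann cells, served as read-out. Compounds were incubated 24h; untreated cells defined 0% Activity; curves were classified by r2, magnitude and activity.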

The target of test [14] is Ferritin light chain (Equus caballus) (UniProt P02791). Description: qHTS Validation Assay for Identification of Novel General Anesthetics (AID 2323). Further: on the % scale 0 is the no-effect control and ±100 the full control effect. In outline: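 Fluorescence at 535 nm (excitation 380 nm) reported loss of 1-AMA binding to horse-spleen apoferritin (10 uM) in PBS with 50% saturated 1-aminoanthracene, after 10 min room-temperature incubation with compound; values from Hill fits of normalized response.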

Test [15] addresses ATP-dependent DNA helicase Q1 (Homo sapiens) (UniProt P46063). The experiment in a line: qHTS Validation Assay for Inhibitors of RecQ-Like Dna Helicase 1 (RECQ1) (AID 2353).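 Further: plate controls were DMSO vehicle for no effect and enzyme-free control for full effect.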 The method in brief:
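RECQ1T1 50 nM; forked duplex (20 bp + 30-nt ss tails) 200 nM, ATP 2 mM final; pH 8.0, 2 mM MgCl2, 2.5 ug/ml poly(dI-dC); 15 min compound preincubation; discontinuous kinetic read over 2 h at RT.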

Test [16] deals with RecQ-like DNA helicase BLM (Homo sapiens) (UniProt P54132). Description: qHTS Validation Assay for Inhibitors of Bloom's syndrome helicase (BLM) (AID 2364).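 Further: plate controls were DMSO vehicle for no effect and enzyme-free control for full effect.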 In outline:
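Forked 20-bp duplex substrate (200 nM, TAMRA/BHQ-2) plus 2 mM ATP added after 15 min compound preincubation with 50 nM enzyme, pH 8.0, poly(dI-dC) 2.5 ug/ml. Strand separation followed by fluorescence (525/598 nm) over 2 h, normalized to enzyme-free and DMSO controls.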

A short description of test [17]: Validation screen for small molecules that induce DNA re-replication in MCF 10A normal breast cells (AID 463097). Further: 0% is about no effect; nearly all actives have a fitted effect of over 60% in size. The method in brief:
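Image-based qHTS: normal breast cells are incubated with compound for 48 hr, stained with Hoechst, and scanned for total nuclear fluorescence. Compounds raising the fraction of nuclei with elevated DNA content count as re-replication inducers.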

A short description of test [18]: Quantitative high throughput screen for delayed death inhibitors of the malarial parasite plastid, 96 hour incubation (AID 488745).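 Further: luciferase-expressing P. falciparum in erythrocytes at 2% hematocrit and 0.1% parasitemia; on the % scale 0 is the no-effect control and ±100 the full control effect; nearly all actives have a fitted effect of over 70% in size.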 In outline: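 Readout is firefly luciferase luminescence from an integrated reporter in P. falciparum; lower signal marks inhibited growth. Cultures at 2% hematocrit and 0.1% parasitemia were treated with compound across two generations (96 h, 37 C, 5% CO2).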

Test [19] deals with M-phase phosphoprotein 8 (Homo sapiens) (UniProt Q99549). The experiment in a line: qHTS Validation Assay for Inhibitors for MPP8 Chromodomain Interactions with Methylated Histone Tails (AID 488949).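 Further: 50 nM MPP8 with 50 nM peptide preformed then compounds added for 30 min; AlphaScreen signal from MPP8 chromodomain bound to biotinylated H3K9me3 peptide; top concentration of the series differs between compounds; on the % scale 0 is the no-effect control and ±100 the full control effect; nearly all actives have a fitted effect of over 55% in size.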 The method in brief: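 50 nM MPP8 + 50 nM b-H3K9me3 peptide, PBS pH 7.4/0.01% Tween-20, 30 min RT; + cpd 30 min RT; + AlphaScreen donor/Ni-chelate acceptor beads 10 ug/mL final, 30 min dark; luminescence read.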

Test [20] addresses Thyrotropin receptor (Homo sapiens) (UniProt P16473). Description: qHTS Assay for Antagonists of the Thyroid Stimulating Hormone Receptor (AID 488980). Further: 0% is about no effect. The method in brief:
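Readout is cAMP by HTRF competition between cellular cAMP and cAMP-d2 for a cryptate-labelled antibody. Antagonism was assessed in TSHR-transfected HEK293 cells stimulated with 4 nM TSH (EC80, final) in the presence of RO 20-1724.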

The target of test [21] is Thyrotropin-releasing hormone receptor (Homo sapiens) (UniProt P34981). Description: qHTS for Small Molecule Agonists and Allosteric Enhancers of Human TRH Receptor: Validation Screen for Agonists (AID 493127;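 active means calcium activation more than 3 SD above the typical response in the agonist read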;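 further: intracellular calcium rise by fluo-8 fluorescence before TRH EC20 addition; 0% is about no effect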). To be noted: TRH receptor agonist cell assay; at 2 µM; stronger effect = higher value. In outline:
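Compounds are added by online pintool to dye-loaded TRHR cells while fluorescence is recorded every second. A rise in calcium signal during the agonist read marks activation; a later 10 nM TRH addition (EC20) serves the separate enhancer mode.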

Test [22] has as its target Galactokinase (Homo sapiens) (UniProt P51570). Description: qHTS Validation Assay for Inhibitors of Human Galactokinase (GALK) (AID 493189). Further: 0% is about no effect. The method in brief:
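5 nM GALK / 100 uM galactose / 35 uM ATP, 20 mM HEPES pH8.0, 5 mM MgCl2, 60 mM NaCl, 1 mM DTT, 0.01% BSA (final). RT 1 h; Kinase-Glo Plus luminescence.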

The nature of test [23]: Validation screen for small molecules that induce DNA re-replication in SW480 colon adenocarcinoma cells (AID 504364). Further: 0% is about no effect. In outline: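 Image-based qHTS: compounds were incubated with SW480 cells for 48 hr, nuclei stained with Hoechst, and per-nucleus fluorescence intensity scanned to flag cells with excess DNA content.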
Test [24] has as its target Voltage-gated inwardly rectifying potassium channel KCNH2 (Homo sapiens) (UniProt Q12809). Description: qHTS Assay for Small Molecule Inhibitors of the Human hERG Channel Activity (AID 588834).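 Further: top concentration of the series differs between compounds; on the % scale 0 is the no-effect control and ±100 the full control effect; lower thallium flux fluorescence means stronger hERG block; nearly all actives have a fitted effect of over 50% in size.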 The method in brief:
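Step 1: BacMam hERG transduction of U2OS, 4 hrs RT. Step 2: overnight 37 °C, plate 2000 cells/well, 4 hr. Step 3: FluxOR load, compound 10 min, stimulate, read fluorescence.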

Test [25] deals with Zika virus NS2B-NS3 protease. Description: Primary screen GU AMC qHTS for Zika virus inhibitors (AID 1347154).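 Further: 0% = no-inhibitor control and -100% = no-enzyme control; nearly all actives have a fitted effect of over 70% in size.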 In outline:
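Fluorogenic AMC-substrate cleavage by noncovalent NS2B-NS3 protease complex (25 nM, pH 8.0 Tris buffer with Tween 20) followed for 15 minutes at room temperature (~20% conversion). Percent inhibition from ex340/em450 signal change, fitted by 4-parameter Hill equation.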

A short description of test [26]: Primary qHTS for small molecule stabilizers of the endoplasmic reticulum resident proteome: Secreted ER Calcium Modulated Protein (SERCaMP) assay (AID 1508630). Further: on the % scale 0 is the no-effect control and ±100 the full control effect. The method in brief:
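The SH-SY5Y reporter protocol was run at 3 concentrations up to 38.3 uM (primary) or 11 concentrations (follow-up): 16 h compound, 100 nM thapsigargin for 4 h, then extracellular luciferase luminescence.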

Results filed as inconclusive are left out. Active and inactive are the calls of the source. Unless noted, the call rests on the fitted dose curve; in most records, active means well fitted curve in the direction sought with a large enough effect; inconclusive means small, poorly fitted or top-dose-only effect, or another doubt; inactive means no such curve, though single readings can be large; an effect the other way counts as inactive or inconclusive.

Thyrotropin-releasing hormone receptor (Homo sapiens), sequence (P34981 whole entry, looked up): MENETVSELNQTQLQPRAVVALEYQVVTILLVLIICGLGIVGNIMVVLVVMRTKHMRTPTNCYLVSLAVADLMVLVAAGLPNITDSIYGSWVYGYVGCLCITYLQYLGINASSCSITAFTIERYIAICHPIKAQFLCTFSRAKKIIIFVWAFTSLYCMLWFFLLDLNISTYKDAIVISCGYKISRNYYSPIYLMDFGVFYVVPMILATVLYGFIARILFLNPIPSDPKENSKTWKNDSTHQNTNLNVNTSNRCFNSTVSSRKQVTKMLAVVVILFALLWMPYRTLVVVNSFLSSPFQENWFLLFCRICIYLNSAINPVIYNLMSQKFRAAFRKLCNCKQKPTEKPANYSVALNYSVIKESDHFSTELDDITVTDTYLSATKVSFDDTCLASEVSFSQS
DNA repair nuclease/redox regulator APEX1 (Homo sapiens), sequence (P27695 whole entry, looked up): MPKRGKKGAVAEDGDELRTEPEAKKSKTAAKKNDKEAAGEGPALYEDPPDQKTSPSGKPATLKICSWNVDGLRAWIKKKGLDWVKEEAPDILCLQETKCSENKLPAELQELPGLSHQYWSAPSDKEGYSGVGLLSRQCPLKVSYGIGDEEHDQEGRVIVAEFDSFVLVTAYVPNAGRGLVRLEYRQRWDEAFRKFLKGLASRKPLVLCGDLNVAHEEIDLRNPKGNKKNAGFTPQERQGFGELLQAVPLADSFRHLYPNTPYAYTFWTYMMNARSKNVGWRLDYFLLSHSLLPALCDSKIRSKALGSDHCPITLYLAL
Ferritin light chain (Equus caballus), sequence (P02791 2-175 limits assumed): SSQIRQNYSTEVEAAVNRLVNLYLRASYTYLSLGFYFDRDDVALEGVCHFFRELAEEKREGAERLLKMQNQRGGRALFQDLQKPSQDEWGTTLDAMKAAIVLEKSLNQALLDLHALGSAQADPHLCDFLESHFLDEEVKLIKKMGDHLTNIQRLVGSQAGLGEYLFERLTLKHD
Voltage-gated inwardly rectifying potassium channel KCNH2 (Homo sapiens), sequence (Q12809 whole entry, looked up): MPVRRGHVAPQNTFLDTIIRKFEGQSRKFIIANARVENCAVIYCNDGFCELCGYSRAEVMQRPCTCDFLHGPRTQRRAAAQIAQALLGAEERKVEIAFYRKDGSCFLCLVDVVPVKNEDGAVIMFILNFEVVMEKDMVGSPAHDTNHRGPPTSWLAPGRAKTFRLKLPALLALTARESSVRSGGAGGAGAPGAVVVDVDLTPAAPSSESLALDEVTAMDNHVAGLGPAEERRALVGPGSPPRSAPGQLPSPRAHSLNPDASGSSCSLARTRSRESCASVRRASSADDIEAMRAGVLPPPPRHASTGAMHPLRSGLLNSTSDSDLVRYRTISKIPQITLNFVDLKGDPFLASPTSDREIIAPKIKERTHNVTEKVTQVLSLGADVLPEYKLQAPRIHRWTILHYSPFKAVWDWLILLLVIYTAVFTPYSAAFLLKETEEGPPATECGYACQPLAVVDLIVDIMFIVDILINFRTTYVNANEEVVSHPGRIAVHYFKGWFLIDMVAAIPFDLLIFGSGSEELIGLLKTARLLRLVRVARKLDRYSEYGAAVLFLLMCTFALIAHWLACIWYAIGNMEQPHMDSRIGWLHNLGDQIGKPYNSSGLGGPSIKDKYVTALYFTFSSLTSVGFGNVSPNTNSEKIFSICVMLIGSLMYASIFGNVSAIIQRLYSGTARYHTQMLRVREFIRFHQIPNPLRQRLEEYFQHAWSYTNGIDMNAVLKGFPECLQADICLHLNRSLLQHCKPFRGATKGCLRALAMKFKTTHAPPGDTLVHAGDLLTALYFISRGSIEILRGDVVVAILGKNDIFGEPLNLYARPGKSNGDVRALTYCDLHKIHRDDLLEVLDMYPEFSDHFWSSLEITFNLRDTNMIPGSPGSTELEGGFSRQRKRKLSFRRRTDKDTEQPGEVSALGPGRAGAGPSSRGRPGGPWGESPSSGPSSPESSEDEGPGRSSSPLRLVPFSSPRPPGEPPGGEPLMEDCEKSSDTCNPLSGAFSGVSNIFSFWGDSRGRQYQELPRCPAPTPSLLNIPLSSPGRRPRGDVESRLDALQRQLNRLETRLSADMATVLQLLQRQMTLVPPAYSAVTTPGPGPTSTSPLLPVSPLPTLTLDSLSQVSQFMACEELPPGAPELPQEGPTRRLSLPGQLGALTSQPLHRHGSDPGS
ATP-dependent DNA helicase Q1 (Homo sapiens), sequence (P46063 whole entry, looked up): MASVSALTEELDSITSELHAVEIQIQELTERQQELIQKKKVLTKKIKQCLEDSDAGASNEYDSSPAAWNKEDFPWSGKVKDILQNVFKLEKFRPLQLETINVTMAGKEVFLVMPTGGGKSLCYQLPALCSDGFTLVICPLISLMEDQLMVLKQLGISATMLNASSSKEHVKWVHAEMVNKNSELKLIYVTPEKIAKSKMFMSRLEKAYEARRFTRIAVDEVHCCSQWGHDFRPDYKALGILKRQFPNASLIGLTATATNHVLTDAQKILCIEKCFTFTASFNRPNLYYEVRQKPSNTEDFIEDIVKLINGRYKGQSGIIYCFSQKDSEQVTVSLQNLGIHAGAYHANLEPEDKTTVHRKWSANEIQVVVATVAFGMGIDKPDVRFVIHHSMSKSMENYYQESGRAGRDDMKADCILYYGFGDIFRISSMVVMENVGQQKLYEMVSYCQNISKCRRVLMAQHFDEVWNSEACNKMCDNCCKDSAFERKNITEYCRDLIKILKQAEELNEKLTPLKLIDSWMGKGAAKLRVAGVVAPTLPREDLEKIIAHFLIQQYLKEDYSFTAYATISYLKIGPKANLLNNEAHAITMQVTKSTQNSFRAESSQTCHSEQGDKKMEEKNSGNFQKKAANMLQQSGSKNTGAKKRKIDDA
RecQ-like DNA helicase BLM (Homo sapiens), sequence (P54132 whole entry, looked up): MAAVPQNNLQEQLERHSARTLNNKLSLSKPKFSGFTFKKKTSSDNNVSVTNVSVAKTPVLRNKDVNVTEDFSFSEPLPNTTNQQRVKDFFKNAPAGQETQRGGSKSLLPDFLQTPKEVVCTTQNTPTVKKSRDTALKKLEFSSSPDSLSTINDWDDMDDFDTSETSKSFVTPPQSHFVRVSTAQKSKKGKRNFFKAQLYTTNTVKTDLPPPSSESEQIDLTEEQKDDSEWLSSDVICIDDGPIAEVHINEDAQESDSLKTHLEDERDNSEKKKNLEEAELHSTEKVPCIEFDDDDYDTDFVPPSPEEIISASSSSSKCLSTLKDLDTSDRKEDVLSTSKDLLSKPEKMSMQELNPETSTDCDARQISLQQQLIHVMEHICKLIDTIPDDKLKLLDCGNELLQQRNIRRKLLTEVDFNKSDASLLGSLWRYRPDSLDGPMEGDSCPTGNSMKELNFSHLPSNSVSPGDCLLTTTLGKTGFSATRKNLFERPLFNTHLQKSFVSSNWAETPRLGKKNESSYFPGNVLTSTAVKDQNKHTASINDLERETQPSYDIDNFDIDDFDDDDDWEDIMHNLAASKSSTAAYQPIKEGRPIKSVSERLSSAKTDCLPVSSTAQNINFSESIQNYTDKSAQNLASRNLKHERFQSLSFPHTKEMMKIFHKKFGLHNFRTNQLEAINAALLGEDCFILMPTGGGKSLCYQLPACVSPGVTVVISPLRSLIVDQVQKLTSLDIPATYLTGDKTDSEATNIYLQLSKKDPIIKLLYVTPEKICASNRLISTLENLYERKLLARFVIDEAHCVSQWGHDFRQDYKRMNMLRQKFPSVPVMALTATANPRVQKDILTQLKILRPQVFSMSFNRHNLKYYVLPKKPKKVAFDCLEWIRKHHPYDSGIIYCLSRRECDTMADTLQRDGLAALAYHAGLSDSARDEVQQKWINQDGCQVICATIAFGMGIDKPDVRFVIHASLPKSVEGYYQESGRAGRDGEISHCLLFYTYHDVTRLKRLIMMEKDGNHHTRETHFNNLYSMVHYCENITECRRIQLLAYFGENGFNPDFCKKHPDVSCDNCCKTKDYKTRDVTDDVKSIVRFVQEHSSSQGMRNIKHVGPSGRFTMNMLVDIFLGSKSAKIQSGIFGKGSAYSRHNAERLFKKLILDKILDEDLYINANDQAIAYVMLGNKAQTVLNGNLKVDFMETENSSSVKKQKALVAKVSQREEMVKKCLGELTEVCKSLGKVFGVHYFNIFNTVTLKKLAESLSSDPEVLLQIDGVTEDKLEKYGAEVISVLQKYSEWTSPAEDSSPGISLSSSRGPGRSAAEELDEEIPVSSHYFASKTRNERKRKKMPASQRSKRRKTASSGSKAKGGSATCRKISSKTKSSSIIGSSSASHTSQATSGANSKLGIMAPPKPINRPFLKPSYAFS
Galactokinase (Homo sapiens), sequence (P51570 whole entry, looked up): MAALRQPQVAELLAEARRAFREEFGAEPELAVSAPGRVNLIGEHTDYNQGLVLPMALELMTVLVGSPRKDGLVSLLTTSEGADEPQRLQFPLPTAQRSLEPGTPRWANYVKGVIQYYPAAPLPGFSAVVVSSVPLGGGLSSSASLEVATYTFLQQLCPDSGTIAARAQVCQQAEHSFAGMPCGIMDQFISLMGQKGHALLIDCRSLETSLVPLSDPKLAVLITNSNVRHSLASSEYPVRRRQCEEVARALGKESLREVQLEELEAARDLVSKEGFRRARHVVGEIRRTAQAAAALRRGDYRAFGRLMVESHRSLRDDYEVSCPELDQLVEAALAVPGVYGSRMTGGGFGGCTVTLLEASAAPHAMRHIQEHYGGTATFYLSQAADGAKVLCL

Turning to `NC(CCC(=O)NCS(=O)(=O)O)C(=O)O` (stereo not given), the call in test [1], in test [13], in [14], in test [20], in test [22] and in test [23] was inactive. Besides, in test [2] (at 57.5 µM (top of the series)), the activity change, negative = inhibition is 1.69% (inactive). Besides, the figures for the max response in test [2] (measured here: cell count channel max response) and in test [2] (measured here: lipid channel max response) were 45.8% and 46.4%, respectively. Further, the Potency result in test [3], in test [4], in [5], in test [6], in [7] and in test [8] was “inactive” throughout. Moreover, the Potency entry in [9], in [10], in test [11], in [12], in test [15] and in test [16] was “inactive” in each case. Further, the Potency entry in test [17], in test [18], in [19], in test [24], in [25] and in test [26] was “inactive” throughout. In addition, the activation in test [21] was 1.56% (inactive).

For `O=C(O)CCC/C=C\C[C@@H]1C(/C=C/[C@@H](O)COc2cccc(C(F)(F)F)c2)[C@@H](O)C[C@@H]1O` (stereo not given in full), the activity change, negative = inhibition in test [25] is 0.372% [at 6.83 µM] (inactive).

Take `CCCCCCCCCCCCCCCCOCC(COP(=O)([O-])OCC[N+](C)(C)C)OC` (stereo not given): the activity change, negative = inhibition in test [25] is 5.04% [at 6.83 µM] (inactive).

These data come from PubChem BioAssay (NCATS).
